# Data: PubChem BioAssay (NCI)
# This is part of a sample that, as a whole, favours compounds with a hit. Of some 83,000 tested, about 20% had one in any assay.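 Single-dose data. Exposure time 48 hours. Values below 10 considered active.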 Values without a mark were called inactive. Activity calls are given as the source filed them.
# Legend:
# Assay in all cases: NCI-60 one-dose screen, 48 h (100 = growth as untreated, 0 = no growth, -100 = all killed)
# Settings in all cases: 10 µM unless noted
# SK-MEL-2 melanoma = system: SK-MEL-2 melanoma
# EKVX NSCLC = system: EKVX NSCLC
# SN12C renal = system: SN12C renal
# UO-31 renal = system: UO-31 renal
# TK-10 renal = system: TK-10 renal
# ACHN renal = system: ACHN renal
# CAKI-1 renal = system: CAKI-1 renal
# A498 renal = system: A498 renal
# CCRF-CEM leukemia = system: CCRF-CEM leukemia
# MOLT-4 leukemia = system: MOLT-4 leukemia
Compound,growth (SK-MEL-2 melanoma),growth (EKVX NSCLC),growth (SN12C renal),growth (UO-31 renal),growth (TK-10 renal),growth (ACHN renal),growth (CAKI-1 renal),growth (A498 renal),growth (CCRF-CEM leukemia),growth (MOLT-4 leukemia)
CS(=O)(=O)c1ccc(C(=O)N/N=C/c2ccccc2O)cc1,40%,25.8%,58.7%,18%,45.8%,28.3%,34.9%,75.2%,15.3%,9.19% (active)
COc1ccc(CNc2c3ccccc3nc3ccccc23)cc1F,45.1%,26.1%,25.9%,13.5%,36.1%,10.9%,21.3%,-6.26% (active),29.6%,8.92% (active)
CC(C)(C)[Si](C)(C)OC1[C@@H](O[Si](C)(C)C(C)(C)C)[C@@H](CNC(=O)NC(=O)NC(=O)CCl)O[C@H]1n1cnc2c(NC(=O)Nc3ccccc3)ncnc21 (stereo not given in full),84.9%,86.3%,54.6%,-94.9% (active),97.2%,-12.9% (active),76.2%,88.7%,-30.4% (active),4.05% (active)
c1cc(C2CCCCC2)ccc1-c1cnc2nonc2n1,8.16% (active),37.3%,19.5%,29%,15.6%,34.6%,34.2%,9.62% (active),3.66% (active),-5.4% (active)
c1ccc(-c2nnn(-c3ccccc3)n2)cc1,94.7%,93.2%,103%,81.3%,147%,105%,92.9%,119%,95.2%,91.2%
COc1ccc(/C=C/C(=O)CCC(=O)O)cc1OC,97.5%,109%,101%,83.3%,104%,108%,95.5%,121%,95.6%,102%
CCOC(=O)C(Cc1ccccc1)n1c(O)c(/C=N/c2ncc(Cc3ccc(Cl)cc3Cl)s2)sc1=S (stereo not given),-18.4% (active),10.8%,6.54% (active),3.67% (active),2.28% (active),3.38% (active),12.7%,-27.3% (active),2.77% (active),-7.05% (active)
O=[N+]([O-])c1ccc(N/N=C\c2ccc(O)cc2O)nc1,28.9%,29.3%,50.9%,28.1%,22.7%,26.8%,4.77% (active),107%,18.8%,13.6%
Oc1ccccc1-c1nnc(COc2ccc(Cl)cc2Cl)o1,37.9%,31.1%,52.6%,30.2%,63.7%,43.5%,41.5%,89.9%,15.5%,19.5%
CC(=O)N1N=C(C2C(=O)N(C)C(=O)N(C)C2=O)CC1c1ccccc1C(=O)O (stereo not given),102%,105%,101%,87.4%,97.6%,98.9%,94.8%,91.7%,94.6%,97.1%
COc1ccc2[nH]cc(C3(c4c[nH]c5ccc(OC)cc45)C(=O)Nc4ccc(F)cc43)c2c1,98.3%,37%,106%,62%,125%,86.7%,40.8%,60.8%,15.4%,1.29% (active)
COc1ccc2c(c1)OC1=C(C(=O)OC1)C2c1cc(OC)c2c(c1)OCCO2 (stereo not given),41.3%,55.5%,27.5%,46.2%,76.2%,27.8%,48.1%,-1.6% (active),15%,20.8%
O=c1nc(-c2ccccc2)c2cc(-c3ccc(N4CCOCC4)cc3)ccc2[nH]1,81.6%,89.8%,79.4%,66%,68.1%,71.6%,74.8%,88.6%,77.4%,71.2%
